Compounds with a hit are over-represented: about 21% of the library has one in this group of screens.
Shiga_inhibitor: Shiga toxin inhibition. Vero cells, Shiga toxin protein synthesis inhibition reporter. inhibition, % at 38.7 µM. actives 9.2% (n = 290,000); in the data active = inhibition mostly above about 28%, no sharp cut-off; inactive = mostly below about 43%; note: 0% is about no effect
Pf_growth_48h: inhibits P. falciparum growth in the first generation, 48 h | P. falciparum luciferase growth in erythrocytes, 48 h | actives 5.9% (n = 310,000) | Potency, µM (titrated, usually from 28.7 µM), for inactives: at the highest dose activity change, negative = inhibition, hits mostly inhibitors; note: potency is the fitted concentration of half-maximal effect; % is set by controls: 0 for no effect and ±100 for the full control effect
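Parasite viability was followed by luminescence of a genomically integrated firefly luciferase. Cultures held 0.1% parasitemia at 2% hematocrit (final), incubated under 5% CO2 at 37 C.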
NS1_function_inh: inhibitors of influenza NS1 protein function; Potency, µM (doses to about 46.1 µM), for inactives: at the highest dose activity, positive = more growth; actives 0.4% (n = 270,000); calls by dose curve; note: potency is the fitted concentration of half-maximal effect; actives are rising curves; nearly all actives have a fitted effect of over 50% in size
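OD600 was taken as the measure of yeast growth restored by compound in an NS1-expressing S. cerevisiae strain. Cells had been washed out of glucose medium and diluted 1:100 into galactose -URA medium, pH 6.0.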
FBPA_Giardia_inh: blocks Giardia fructose-bisphosphate aldolase activity | A8B2U2 | purified Giardia FBPA | Potency, µM (top dose mostly 59.6 µM), for the others: top-dose activity, negative = inhibition, most hits filed as inhibitors | actives 0.71% (n = 290,000); note: potency is the fitted concentration of half-maximal effect; % is set by controls: 0 for no effect and ±100 for the full control effect; nearly all actives have a fitted effect of over 55% in size
Target sequence (A8B2U2 whole entry, looked up): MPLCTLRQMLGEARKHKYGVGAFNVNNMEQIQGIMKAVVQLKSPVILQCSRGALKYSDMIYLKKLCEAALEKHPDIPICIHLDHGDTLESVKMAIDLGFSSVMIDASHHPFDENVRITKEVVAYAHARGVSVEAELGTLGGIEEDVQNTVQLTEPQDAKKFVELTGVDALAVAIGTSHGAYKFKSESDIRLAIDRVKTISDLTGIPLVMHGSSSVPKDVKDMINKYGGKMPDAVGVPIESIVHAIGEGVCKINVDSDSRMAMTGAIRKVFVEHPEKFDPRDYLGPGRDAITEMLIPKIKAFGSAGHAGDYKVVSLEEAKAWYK
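40 nM FBPA preincubated 10 min at RT with compound (up to 57.5 uM final), then substrate plus GAPDH/TPI/NAD/arsenate coupling and diaphorase/resazurin added. Fluorescence read after 20 min at RT, 525/598 nm.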
Cycloheximide_cs: counter-screen hit for Shiga toxin inhibitors, cycloheximide; cell reporter, cycloheximide protein synthesis inhibition counterscreen; max response, %; actives 12% (n = 300,000); AID 2314; in the data active = max response mostly above about 13%, no sharp cut-off; inactive = mostly below about 14%; note: read at 38.3 µM for the half of the compounds with a filed dose; 0% is about no effect
Pf_growth_96h: P. falciparum growth inhibition at 96 hour, primary screen for plastid delayed-death inhibitors; P. falciparum luciferase reporter growth, 96 h; Potency, µM (doses to about 28.7 µM), inactives show top-dose activity change, negative = inhibition, hits mostly inhibitors; actives 6.9% (n = 320,000); AID 504834; note: potency is the fitted concentration of half-maximal effect; % is set by controls: 0 for no effect and ±100 for the full control effect
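Infected RBCs, 2% Hct / 0.05% parasitemia final; luciferase-reporter P. falciparum; cpd 96 h, 37 C, 5% CO2; luciferase detection reagent; luminescence.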
Active calls of the source: *; ? = inconclusive; . = not tested or not shown; [ ] = dose if it differs, or a comment. Unless noted, calls come from the whole dose curve; as a rule, active = well fitted curve in the direction sought with a large enough effect; inconclusive = small, poorly fitted or top-dose-only effect, or another doubt; inactive = no such curve, though single readings can be large; an effect the other way counts as inactive or inconclusive.

SMILES Shiga_inhibitor Pf_growth_48h NS1_function_inh FBPA_Giardia_inh Cycloheximide_cs Pf_growth_96h
Cc1cccc(NC(=O)c2cnc3n(c2=O)CCS3)c1 17* 131% -3% -4% 21* 1%
O=C(NCc1nc2ccccc2[nH]1)c1ccccc1F 72* 70% 2% -2% 33* 4%
COc1ccc(S(=O)(=O)Nc2c(C(=O)O)[nH]c3ccccc23)cc1 -1 13% -1% -8% -5 34%
CCN(CC(=O)Nc1ccc2c(c1)CCC2)Cc1nc2ccccc2c(=O)[nH]1 55* -16% -26% -21% 9 -24%
CCC(CC)NC(=O)c1cccc(Br)c1 0 -22%[5.75_µM] . 2% -2 -3%

High-throughput results: PubChem BioAssay, National Center for Advancing Translational Sciences (NCATS)
